# Inconclusive results are not listed. The source made the active and inactive calls. The calls were made as follows, unless noted: active = hit-call score of the fitted dose curve at least 0.9, where 1 is the maximum; inactive = score below 0.9.
# Tests used:
# [1] = target: Glucocorticoid receptor (Homo sapiens) (UniProt P04150); assay: ATG_GR_TRANS: Attagene TRANS-FACTORIAL HepG2 Assay for human Glucocorticoid Receptor (GR) (AID 2282978; active = hit-call score of the fitted dose curve at least 0.9, where 1 is the maximum;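 also: activators score as hits since higher reporter transcript over DMSO is fitted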); conditions: HepG2 Attagene TRANS GR reporter, mRNA transcription
# Sequence of Glucocorticoid receptor (Homo sapiens) (P04150 whole entry, looked up, the tested form may be a part): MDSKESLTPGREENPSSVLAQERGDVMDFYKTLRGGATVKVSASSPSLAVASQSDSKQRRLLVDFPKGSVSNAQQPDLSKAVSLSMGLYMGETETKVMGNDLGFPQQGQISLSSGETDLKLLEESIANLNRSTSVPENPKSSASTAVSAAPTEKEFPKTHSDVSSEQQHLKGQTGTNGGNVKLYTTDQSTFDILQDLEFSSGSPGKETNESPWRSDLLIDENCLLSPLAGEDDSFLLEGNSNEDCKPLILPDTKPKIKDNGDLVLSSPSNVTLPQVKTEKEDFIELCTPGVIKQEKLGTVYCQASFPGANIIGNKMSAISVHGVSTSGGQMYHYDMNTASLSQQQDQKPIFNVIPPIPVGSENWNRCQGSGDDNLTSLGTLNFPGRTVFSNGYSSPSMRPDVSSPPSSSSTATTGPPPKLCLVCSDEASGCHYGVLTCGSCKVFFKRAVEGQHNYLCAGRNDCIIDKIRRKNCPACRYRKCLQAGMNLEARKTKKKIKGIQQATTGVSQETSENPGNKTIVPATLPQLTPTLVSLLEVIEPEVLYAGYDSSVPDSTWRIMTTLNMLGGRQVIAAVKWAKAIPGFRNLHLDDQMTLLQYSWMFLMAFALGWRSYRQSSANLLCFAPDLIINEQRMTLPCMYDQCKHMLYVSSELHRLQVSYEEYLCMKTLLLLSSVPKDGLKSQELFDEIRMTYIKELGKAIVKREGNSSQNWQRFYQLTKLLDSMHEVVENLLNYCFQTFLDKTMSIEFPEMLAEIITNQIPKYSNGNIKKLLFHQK
# Outline: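 HepG2 transient transfection, multiple reporter units, GAL4-UAS under NR-GAL4 chimera control. 24 h treatment. Reporter mRNA by RT-PCR/CE fluorescence, DMSO as negative control.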
# [2] = target: Bile acid receptor (Homo sapiens) (UniProt Q96RI1); assay: ATG_FXR_TRANS: Attagene TRANS-FACTORIAL HepG2 Assay for Farnesoid X Receptor (FXR) (AID 2282979; active = hit-call score of the fitted dose curve at least 0.9, where 1 is the maximum;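 also: hits raise reporter mRNA above DMSO so AC50 marks FXR activation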); conditions: HepG2 Attagene TRANS FXR-GAL4 reporter transcription
# Sequence of Bile acid receptor (Homo sapiens) (Q96RI1 whole entry, looked up, the tested form may be a part): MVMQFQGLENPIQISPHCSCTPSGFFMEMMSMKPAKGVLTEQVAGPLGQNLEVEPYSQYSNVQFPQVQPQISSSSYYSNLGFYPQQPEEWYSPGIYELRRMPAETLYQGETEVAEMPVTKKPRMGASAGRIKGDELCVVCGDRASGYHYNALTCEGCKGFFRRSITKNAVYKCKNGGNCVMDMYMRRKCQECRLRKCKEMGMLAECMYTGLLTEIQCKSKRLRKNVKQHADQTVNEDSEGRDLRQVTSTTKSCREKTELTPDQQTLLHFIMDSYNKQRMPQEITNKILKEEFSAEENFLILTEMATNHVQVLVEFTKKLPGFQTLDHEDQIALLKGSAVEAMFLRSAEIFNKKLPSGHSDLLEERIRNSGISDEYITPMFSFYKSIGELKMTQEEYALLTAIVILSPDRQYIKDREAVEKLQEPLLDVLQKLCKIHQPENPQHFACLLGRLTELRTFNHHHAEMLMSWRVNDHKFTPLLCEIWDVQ
# Outline: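 HepG2 cells transiently transfected with reporter constructs in which a chimeric FXR-GAL4 protein drives a GAL4-UAS reporter; 24 h compound exposure. Reporter mRNA measured by RT-PCR, FAM labelling, HpaI digestion and capillary electrophoresis; gain-of-signal versus DMSO.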
# [3] = target: Oxysterols receptor LXR-alpha (Homo sapiens) (UniProt Q13133); assay: ATG_LXRa_TRANS: Attagene TRANS-FACTORIAL HepG2 Assay for human Liver X Receptor alpha (LXRa) (AID 2282980; active = hit-call score of the fitted dose curve at least 0.9, where 1 is the maximum); conditions: HepG2 Attagene TRANS reporter, LXRa transactivation
# Sequence of Oxysterols receptor LXR-alpha (Homo sapiens) (Q13133 whole entry, looked up, the tested form may be a part): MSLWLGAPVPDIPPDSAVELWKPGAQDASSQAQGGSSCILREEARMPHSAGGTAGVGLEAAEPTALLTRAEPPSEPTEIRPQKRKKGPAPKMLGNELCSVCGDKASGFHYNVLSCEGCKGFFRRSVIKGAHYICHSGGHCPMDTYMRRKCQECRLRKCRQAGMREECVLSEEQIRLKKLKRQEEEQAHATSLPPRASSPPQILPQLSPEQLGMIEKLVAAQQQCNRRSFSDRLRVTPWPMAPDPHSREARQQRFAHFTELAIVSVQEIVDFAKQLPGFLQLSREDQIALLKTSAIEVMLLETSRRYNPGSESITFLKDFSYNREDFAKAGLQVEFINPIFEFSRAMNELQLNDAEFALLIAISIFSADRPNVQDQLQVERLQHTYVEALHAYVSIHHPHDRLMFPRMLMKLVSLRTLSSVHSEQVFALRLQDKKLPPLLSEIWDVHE
# Outline: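 HepG2 cells were transiently transfected with multiplexed reporter units driven by chimeric LXRa–GAL4 fusion proteins, then dosed for 24 h. Reporter mRNA was quantified by RT-PCR, fluorescent labelling and capillary electrophoresis; gain of signal fitted against DMSO baseline.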
# [4] = target: Hepatocyte nuclear factor 4-alpha (Homo sapiens) (UniProt P41235); assay: ATG_HNF4a_TRANS: Attagene TRANS-FACTORIAL HepG2 Assay for human Hepatocyte Nuclear Factor 4 alpha (HNF4a) (AID 2282982; active = hit-call score of the fitted dose curve at least 0.9, where 1 is the maximum); conditions: HepG2 HNF4a transactivation reporter, mRNA readout
# Sequence of Hepatocyte nuclear factor 4-alpha (Homo sapiens) (P41235 whole entry, looked up, the tested form may be a part): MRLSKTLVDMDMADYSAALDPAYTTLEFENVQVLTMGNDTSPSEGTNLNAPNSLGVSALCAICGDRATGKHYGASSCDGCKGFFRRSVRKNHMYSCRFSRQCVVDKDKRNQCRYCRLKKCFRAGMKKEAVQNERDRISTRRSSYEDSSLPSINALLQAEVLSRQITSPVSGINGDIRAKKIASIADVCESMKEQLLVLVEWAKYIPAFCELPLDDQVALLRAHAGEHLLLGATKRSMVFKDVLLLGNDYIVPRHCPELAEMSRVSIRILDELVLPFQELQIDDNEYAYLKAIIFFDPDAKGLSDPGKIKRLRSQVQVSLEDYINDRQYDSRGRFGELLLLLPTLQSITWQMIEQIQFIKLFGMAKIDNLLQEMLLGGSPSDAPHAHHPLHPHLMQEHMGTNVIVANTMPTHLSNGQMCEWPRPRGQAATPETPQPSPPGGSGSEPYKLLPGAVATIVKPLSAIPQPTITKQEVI
# Outline: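 Using HepG2 liver cells transfected with GAL4-UAS reporter units, chemical-induced mRNA increases were assessed after 24 hours. Fluorescent RT-PCR fragments were separated by capillary electrophoresis and compared with DMSO negative controls.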
# [5] = ATG_M_32_TRANS: Attagene TRANS-FACTORIAL HepG2 Assay for M32 Transcription Factor (Internal Marker) (AID 2282984; active = hit-call score of the fitted dose curve at least 0.9, where 1 is the maximum;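 also: transcript level of a background control reporter unit measured by RT-PCR and capillary electrophoresis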); conditions: HepG2 Attagene TRANS M32 internal marker reporter
# Outline: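 Fluorescence-detected mRNA induction, HepG2 liver cells, 24 h after dosing. Multiple GAL4-UAS reporter units introduced by transient transfection; background-control endpoint analysed for gain of signal against DMSO.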
# [6] = target: Nuclear receptor subfamily 4 group A member 2 (Homo sapiens) (UniProt P43354); assay: ATG_NURR1_TRANS: Attagene TRANS-FACTORIAL HepG2 Assay for human Nuclear Receptor Related Protein 1 (NURR1) (AID 2282985; active = hit-call score of the fitted dose curve at least 0.9, where 1 is the maximum); conditions: HepG2 Attagene TRANS reporter, mRNA readout
# Sequence of Nuclear receptor subfamily 4 group A member 2 (Homo sapiens) (P43354 whole entry, looked up, the tested form may be a part): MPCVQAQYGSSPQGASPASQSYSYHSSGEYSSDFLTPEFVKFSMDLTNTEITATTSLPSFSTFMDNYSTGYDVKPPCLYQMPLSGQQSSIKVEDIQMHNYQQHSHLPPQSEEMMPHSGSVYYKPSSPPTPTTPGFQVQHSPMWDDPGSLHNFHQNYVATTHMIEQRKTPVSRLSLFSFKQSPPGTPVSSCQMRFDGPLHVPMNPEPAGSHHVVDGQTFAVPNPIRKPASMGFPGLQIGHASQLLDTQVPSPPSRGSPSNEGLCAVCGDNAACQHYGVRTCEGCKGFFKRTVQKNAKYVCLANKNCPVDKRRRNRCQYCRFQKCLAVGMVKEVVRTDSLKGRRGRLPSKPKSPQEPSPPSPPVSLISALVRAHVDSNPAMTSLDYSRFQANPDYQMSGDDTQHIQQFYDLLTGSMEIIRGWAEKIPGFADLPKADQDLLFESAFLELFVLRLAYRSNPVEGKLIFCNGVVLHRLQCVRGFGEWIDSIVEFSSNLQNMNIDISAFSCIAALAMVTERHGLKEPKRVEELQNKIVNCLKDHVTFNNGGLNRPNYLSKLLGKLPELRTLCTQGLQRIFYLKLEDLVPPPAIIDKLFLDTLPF
# Outline: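 Chimeric NR-Gal4 proteins were expressed in human HepG2 cells bearing GAL4-UAS reporter units, and induced reporter mRNA was quantified 24 h post-dosing by RT-PCR and capillary electrophoresis.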
# [7] = target: Transcriptional activator Myb (Homo sapiens) (UniProt P10242); assay: ATG_Myb_CIS: Attagene CIS-FACTORIAL HepG2 Assay for human Myeloblastosis (Myb) Proto-Oncogene Transcription Factor (AID 2282986); conditions: HepG2 Attagene CIS-FACTORIAL Myb reporter transcription; actives raise or lower the signal
# Sequence of Transcriptional activator Myb (Homo sapiens) (P10242 whole entry, looked up): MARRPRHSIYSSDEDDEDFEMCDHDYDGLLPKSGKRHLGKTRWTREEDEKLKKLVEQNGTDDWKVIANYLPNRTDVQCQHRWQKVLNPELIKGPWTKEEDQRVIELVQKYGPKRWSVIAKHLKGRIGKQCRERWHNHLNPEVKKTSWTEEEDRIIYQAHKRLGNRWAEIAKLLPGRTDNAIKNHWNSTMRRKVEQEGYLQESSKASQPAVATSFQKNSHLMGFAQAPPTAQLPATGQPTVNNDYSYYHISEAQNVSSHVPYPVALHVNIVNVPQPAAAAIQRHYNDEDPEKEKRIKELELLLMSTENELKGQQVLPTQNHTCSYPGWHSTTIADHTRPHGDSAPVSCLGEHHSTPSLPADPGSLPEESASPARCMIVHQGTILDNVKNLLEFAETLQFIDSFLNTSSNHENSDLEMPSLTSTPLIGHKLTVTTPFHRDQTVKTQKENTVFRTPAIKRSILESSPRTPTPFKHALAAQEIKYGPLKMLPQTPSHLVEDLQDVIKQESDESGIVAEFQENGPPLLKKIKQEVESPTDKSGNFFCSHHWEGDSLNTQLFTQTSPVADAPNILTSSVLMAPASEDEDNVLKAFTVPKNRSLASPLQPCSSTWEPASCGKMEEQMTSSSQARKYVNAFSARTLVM
# Outline: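 Multiplexed cis-reporter system in HepG2: transient transfection, 24 h treatment, mRNA readout by RT-PCR and capillary electrophoresis. Both increases and decreases are scored versus DMSO negative control.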
# [8] = target: Nuclear respiratory factor 1 (Homo sapiens) (UniProt Q16656); assay: ATG_NRF1_CIS: Attagene CIS-FACTORIAL HepG2 Assay for human Nuclear Respiratory Factor 1 (NRF1) Orphan Gene (AID 2282987); conditions: HepG2 NRF1 cis-element reporter, Attagene multiplex; actives raise or lower the signal
# Sequence of Nuclear respiratory factor 1 (Homo sapiens) (Q16656 whole entry, looked up): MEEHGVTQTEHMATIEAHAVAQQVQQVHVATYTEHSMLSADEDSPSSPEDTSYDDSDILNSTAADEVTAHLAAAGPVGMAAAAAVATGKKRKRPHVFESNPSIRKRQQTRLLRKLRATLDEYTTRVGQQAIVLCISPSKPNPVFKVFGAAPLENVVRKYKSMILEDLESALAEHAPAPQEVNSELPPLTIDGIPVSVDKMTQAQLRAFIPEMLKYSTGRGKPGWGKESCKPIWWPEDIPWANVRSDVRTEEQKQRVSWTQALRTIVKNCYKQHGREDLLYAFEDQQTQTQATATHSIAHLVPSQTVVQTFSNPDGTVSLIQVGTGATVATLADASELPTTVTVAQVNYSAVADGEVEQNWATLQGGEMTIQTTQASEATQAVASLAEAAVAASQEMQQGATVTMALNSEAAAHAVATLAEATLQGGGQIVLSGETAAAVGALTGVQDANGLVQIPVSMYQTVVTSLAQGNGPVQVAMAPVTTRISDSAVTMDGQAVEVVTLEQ
# Outline: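 Endogenous factor activity was captured via cis-element-driven reporter transcripts in HepG2 cells. Following 24 h chemical treatment, transcripts were quantified by RT-PCR and capillary electrophoresis.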
# [9] = ATG_NFI_CIS: Attagene CIS-FACTORIAL HepG2 Assay for human Nuclear Factor I (NFI) (AID 2282989); conditions: HepG2 cis-regulatory reporter, NFI response element transcription; actives raise or lower the signal
# Outline: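 Transfected HepG2 liver cells, exposed 24 h, supplied total RNA for oligo(dT) reverse transcription and reporter-specific PCR. Labelled, HpaI-cut fragments were sized by capillary electrophoresis; DMSO set the baseline for bidirectional fitting.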
# [10] = target: Myc proto-oncogene protein (Homo sapiens) (UniProt P01106); assay: ATG_Myc_CIS: Attagene CIS-FACTORIAL HepG2 Assay for human Myelocytomatosis (Myc) Proto-Oncogene Transcription Factor (AID 2282990); conditions: HepG2, Attagene cis-reporter transcription factor activity; actives raise or lower the signal
# Sequence of Myc proto-oncogene protein (Homo sapiens) (P01106 whole entry, looked up): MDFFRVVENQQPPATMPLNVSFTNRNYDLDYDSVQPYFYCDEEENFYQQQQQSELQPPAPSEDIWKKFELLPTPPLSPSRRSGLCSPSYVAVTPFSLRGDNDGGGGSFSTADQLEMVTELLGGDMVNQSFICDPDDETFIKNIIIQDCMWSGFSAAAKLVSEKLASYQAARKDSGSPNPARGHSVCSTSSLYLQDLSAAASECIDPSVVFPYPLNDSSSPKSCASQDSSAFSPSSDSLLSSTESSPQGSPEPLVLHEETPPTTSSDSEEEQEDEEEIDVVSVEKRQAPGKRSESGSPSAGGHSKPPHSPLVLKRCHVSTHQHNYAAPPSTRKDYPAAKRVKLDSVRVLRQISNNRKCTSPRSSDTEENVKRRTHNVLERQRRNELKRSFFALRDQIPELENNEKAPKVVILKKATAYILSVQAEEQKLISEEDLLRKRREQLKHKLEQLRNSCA
# Outline: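 Multiplexed cis-reporter transcription in HepG2 cells after 24 h chemical treatment. Reporter mRNA measured by RT-PCR and capillary electrophoresis fluorescence; activity fitted bidirectionally against DMSO control.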
# [11] = ATG_NF_kB_CIS: Attagene CIS-FACTORIAL HepG2 Assay for human Nuclear Factor Kappa B (NF-kB) (AID 2282991); conditions: HepG2 Attagene cis-factorial NF-kB reporter mRNA; actives raise or lower the signal
# Outline: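 After 24 h compound incubation, transfected HepG2 cells yield total RNA; reporter cDNA is PCR-amplified, end-labelled with 6-FAM, HpaI-digested and analysed on a genetic analyser. Endogenous factor activity, DMSO-referenced bidirectional fit.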
# [12] = ATG_NRF2_ARE_CIS: Attagene CIS-FACTORIAL HepG2 Assay for human Nuclear Factor Erythroid 2 Related Factor 2 (NFR2) response to Antioxidant Response Elements (ARE) (AID 2282992); conditions: HepG2 Attagene ARE/NRF2 reporter, transcription factor activity; actives raise or lower the signal
# Outline: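 Endogenous transcription factor activity read out as reporter transcript levels (RT-PCR plus capillary electrophoresis, fluorescence) in transiently transfected HepG2 cells. Measured at 24 h after dosing; gain or loss of signal fitted versus DMSO.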
# [13] = ATG_Oct_MLP_CIS: Attagene CIS-FACTORIAL HepG2 Assay for human Octamer-Binding Transcription Factor (Oct) (AID 2282993); conditions: HepG2 Attagene cis-factorial Oct reporter, mRNA; actives raise or lower the signal
# Outline: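 Using HepG2 cells bearing transfected cis-reporter constructs, mRNA induction was read after 24 h by fluorescent RT-PCR and capillary electrophoresis, with DMSO defining baseline for gain- or loss-of-signal fits.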
# [14] = target: Cellular tumor antigen p53 (Homo sapiens) (UniProt P04637); assay: ATG_p53_CIS: Attagene CIS-FACTORIAL HepG2 Assay for human p53 Transcription Factor (AID 2282994); conditions: HepG2 p53 cis-element reporter, Attagene mRNA; actives raise or lower the signal
# Sequence of Cellular tumor antigen p53 (Homo sapiens) (P04637 whole entry, looked up): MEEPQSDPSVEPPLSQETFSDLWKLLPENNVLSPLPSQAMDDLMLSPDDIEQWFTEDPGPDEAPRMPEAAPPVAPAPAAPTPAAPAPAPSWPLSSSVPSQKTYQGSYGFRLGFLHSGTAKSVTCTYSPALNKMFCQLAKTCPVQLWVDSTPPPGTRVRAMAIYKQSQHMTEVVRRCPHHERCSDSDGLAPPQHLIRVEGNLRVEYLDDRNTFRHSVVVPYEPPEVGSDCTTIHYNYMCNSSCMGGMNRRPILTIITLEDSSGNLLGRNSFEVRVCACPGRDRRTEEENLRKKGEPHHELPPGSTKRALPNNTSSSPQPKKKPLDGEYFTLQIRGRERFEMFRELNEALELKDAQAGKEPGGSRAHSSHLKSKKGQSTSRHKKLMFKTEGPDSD
# Outline: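 Endogenous p53 activity read in transiently transfected HepG2 from a cis-element-driven reporter transcript after 24 h exposure. RNA reverse-transcribed, PCR-amplified, fluorescently labelled and sized by capillary electrophoresis; gain or loss fitted against DMSO baseline.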
# [15] = ATG_M_06_TRANS: Attagene TRANS-FACTORIAL HepG2 Assay for M06 Transcription Factor (Internal Marker) (AID 2282983; active = hit-call score of the fitted dose curve at least 0.9, where 1 is the maximum); conditions: HepG2 Attagene TRANS M06 internal marker reporter
# Outline: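 In this multiplexed HepG2 system, compounds are incubated 24 h with cells carrying GAL4-UAS reporter units. Reporter RNA is amplified and resolved by capillary electrophoresis, and induction is scored against DMSO.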
# [16] = target: Oxysterols receptor LXR-beta (Homo sapiens) (UniProt P55055); assay: ATG_LXRb_TRANS: Attagene TRANS-FACTORIAL HepG2 Assay for human Liver X Receptor beta (LXRb) (AID 2282981; active = hit-call score of the fitted dose curve at least 0.9, where 1 is the maximum); conditions: HepG2 Attagene TRANS GAL4-LXRb reporter, mRNA
# Outline: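 Liver-derived HepG2 cells transfected with Gal4-responsive reporters were dosed for 24 h. Activation was scored as rise in reporter mRNA, by RT-PCR and capillary electrophoresis, above DMSO baseline.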
# [17] = BSK_3C_TissueFactor: BioMAP Diversity Plus: 3C Assay for Tissue Factor Biomarker Activity (AID 2282997); conditions: BioMAP 3C HUVEC, tissue factor biomarker readout; actives raise or lower the signal
# Outline: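 Readout: Tissue Factor ELISA. Cells: human primary umbilical vein endothelium. Time: 24 h after dosing. Analysis: bidirectional fit, DMSO baseline.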
# [18] = BSK_3C_uPAR: BioMAP Diversity Plus: 3C Assay for Urokinase-type plasminogen activator receptor (uPAR) Biomarker Activity (AID 2282998); conditions: BioMAP 3C HUVEC, uPAR biomarker ELISA; actives raise or lower the signal
# Outline: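 In this endothelial cell-based assay, human umbilical vein primary cells were treated with chemicals and harvested at 24 h. uPAR was quantified using ELISA, with gains or losses fitted relative to DMSO controls.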
SMILES,outcome [1],outcome [2],outcome [3],outcome [4],outcome [5],outcome [6],outcome [7],outcome [8],outcome [9],outcome [10],outcome [11],outcome [12],outcome [13],outcome [14],outcome [15],AC50 [12],outcome [16],outcome [17],outcome [18]
COS(=O)(=O)c1ccc(C)cc1,inactive,inactive,inactive,inactive,inactive,inactive,inactive,inactive,inactive,inactive,inactive,inactive,inactive,inactive,,,,,
O=C(Cc1ccccc1)c1ccccc1,inactive,inactive,,,inactive,,inactive,inactive,inactive,inactive,,,inactive,,inactive,19.8 µM (active),,,
ClC1=C(Cl)[C@]2(Cl)[C@@H]3[C@@H](Cl)[C@@H](Cl)C[C@@H]3[C@@]1(Cl)C2(Cl)Cl,inactive,inactive,inactive,,inactive,,inactive,inactive,inactive,inactive,inactive,inactive,inactive,,inactive,,inactive,,
COC(=O)Cc1ccccc1,inactive,,inactive,,inactive,inactive,inactive,inactive,inactive,inactive,,inactive,inactive,,inactive,,,inactive,inactive
Cc1ccccc1C(=O)Nc1cccc(OC(C)C)c1,inactive,,inactive,inactive,inactive,,inactive,inactive,inactive,inactive,inactive,,inactive,inactive,,,inactive,,
